# Where “and” joins values, the source holds several entries; their conditions need not be identical. Equal values may be shown once. Results filed as inconclusive are left out. Calls of active or inactive are those of the source. Unless noted, no rule for the calls is given here.
# Legend:
# [1] = compounds altering circadian rhythm period length – cell-based, LOPAC library, luminescence reporter (AID 2774); settings: circadian reporter cells, at 7 µM, actives lie on both sides;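 also: values are relative to mean of DMSO wells on each plate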
# [2] = system: Hepatitis C virus NS3 helicase; experiment: blockers of NS3h binding to ssDNA – biochemical, fluorescence polarization, LOPAC1280 library, primary screen (AID 687035; in the data active = inhibition above about 37%); settings: Purified HCV NS3 helicase, Cy5-dT15 ssDNA binding fluorescence polarization; stronger effect = higher value; concentration not given here
# [3] = compounds altering Cy5-DNA-NS3h complex signal – biochemical, LOPAC1280, artefact control for HCV NS3 helicase inhibitor project (AID 687037); settings: Cy5-DNA-NS3h complex fluorescence interference counterscreen
# [4] = viability loss with induced miR-34 in A549 – imaging, A549 dox-inducible miR-34, nuclei and caspase counts, primary screen (AID 1347080;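 active = compounds whose cell count with miR-34 switched on is under 0.7 times the count with it off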); settings: A549 miR-34 inducible, Hoechst nuclei count, 48 h
# [5] = blockers of cellular phospholipid synthesis – cell-based, LOPAC library, screen 4, primary screen (AID 1347384); settings: animal cells, phospholipid biosynthesis inhibition screen; at 10 µM
# [6] = MELAS cybrid and Rieske KO viability enhancers – cell-based, MELAS cybrids, Rieske KO mouse fibroblasts, CellTiter-Glo, primary screen (AID 1508586;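 active = mean z-score across replicates of 1.96 or higher in either the MELAS or the Rieske mutant cell line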;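 also: z relative to plate mean and SD of compound and empty wells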); settings: low glucose
# [7] = galactose survival enhancers in mitochondrial complex I cybrids – cell-based, galactose medium, ATP luminescence, primary screen (AID 1645843;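 active = z-score of at least 1.8 in each of two replicates, scored against plate mean and spread of sample wells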;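 also: positive z means more ATP and so rescue of galactose-driven cybrid death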); settings: complex I mutant cybrid cells, 72 h, stronger effect = higher value
# [8] = target: ATP-dependent translocase ABCB1 (Homo sapiens) (UniProt P08183); experiment: P-glycoprotein substrate transport blockade – cell-based (AID 377; in the data active = fluorescence slope change above about 50%); settings: MDR1-expressing cells, fluorescent substrate accumulation slope; stronger effect = higher value; concentration not given here
# Chain of ATP-dependent translocase ABCB1 (Homo sapiens) (P08183 whole entry, looked up): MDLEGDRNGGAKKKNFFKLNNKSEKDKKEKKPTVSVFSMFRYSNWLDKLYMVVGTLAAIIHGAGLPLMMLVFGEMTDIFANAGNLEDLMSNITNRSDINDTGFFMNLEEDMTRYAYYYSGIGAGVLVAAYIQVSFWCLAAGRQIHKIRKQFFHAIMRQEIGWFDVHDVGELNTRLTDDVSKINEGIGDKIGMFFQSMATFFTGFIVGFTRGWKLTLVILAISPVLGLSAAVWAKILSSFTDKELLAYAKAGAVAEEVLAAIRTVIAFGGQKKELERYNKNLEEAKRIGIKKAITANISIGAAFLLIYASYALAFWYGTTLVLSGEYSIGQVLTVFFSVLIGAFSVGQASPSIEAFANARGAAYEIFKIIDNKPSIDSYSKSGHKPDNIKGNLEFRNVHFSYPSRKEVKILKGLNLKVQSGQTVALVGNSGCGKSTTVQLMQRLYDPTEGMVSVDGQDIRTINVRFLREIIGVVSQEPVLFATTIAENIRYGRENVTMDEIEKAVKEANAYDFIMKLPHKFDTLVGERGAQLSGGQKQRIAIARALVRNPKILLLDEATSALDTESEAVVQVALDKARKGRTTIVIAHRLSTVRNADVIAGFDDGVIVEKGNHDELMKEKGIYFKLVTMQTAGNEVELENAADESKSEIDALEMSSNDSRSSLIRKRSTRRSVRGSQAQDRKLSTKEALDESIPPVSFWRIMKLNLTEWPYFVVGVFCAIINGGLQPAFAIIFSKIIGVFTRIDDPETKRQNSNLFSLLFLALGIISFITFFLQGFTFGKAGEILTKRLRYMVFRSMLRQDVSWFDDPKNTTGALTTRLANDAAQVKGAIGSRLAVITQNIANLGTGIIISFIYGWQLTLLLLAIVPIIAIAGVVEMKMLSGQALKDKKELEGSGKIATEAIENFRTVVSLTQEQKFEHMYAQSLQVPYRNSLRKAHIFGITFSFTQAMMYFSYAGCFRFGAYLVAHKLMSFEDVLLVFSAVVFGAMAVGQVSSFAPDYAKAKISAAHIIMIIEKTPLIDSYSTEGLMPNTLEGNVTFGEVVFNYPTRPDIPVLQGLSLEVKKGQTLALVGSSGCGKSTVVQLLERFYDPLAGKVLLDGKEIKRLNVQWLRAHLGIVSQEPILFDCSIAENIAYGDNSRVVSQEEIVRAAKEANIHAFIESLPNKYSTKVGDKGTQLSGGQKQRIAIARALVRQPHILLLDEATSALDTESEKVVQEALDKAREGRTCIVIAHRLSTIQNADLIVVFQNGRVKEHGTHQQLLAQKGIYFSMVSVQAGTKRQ
# [9] = compounds altering viability of human ES cells (AID 493140); settings: human embryonic stem cell survival screen; stronger effect = higher value;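 also: cells exposed to compounds for four days before counting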
# [10] = P. berghei load reduction in hepatocytes – cell-based, HepG2, luciferase luminescence, HepG2 viability, primary screen (AID 624349; in the data active = parasite load remaining mostly below about 12%, no sharp cut-off; inactive = mostly above about 10%;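 also: 100% = mean of DMSO negative control wells on the same plate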); settings: P. berghei liver stage in HepG2, luciferase luminescence, concentration not given here; parasite load remaining: stronger effect = lower value; viability: measured here: HepG2 viability without parasites
# [11] = chitosan synthesis blockers in C. neoformans – flow cytometry, Cibacron Brilliant Red staining (AID 1347148); settings: Cryptococcus neoformans chitosan, stronger effect = lower value; at 10 µM unless noted;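 also: compound exposure lasted three days at 37 degrees C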
# [12] = stronger effect = lower value, cell number ratio, induced over uninduced
# [13] = measured here: relative caspase fold change +Dox/-Dox
# [14] = measured here: total cells with miR-34 induction, stronger effect = lower value
# [15] = measured here: total cells without miR-34 induction
# [16] = MELAS cybrid survival, CellTiter-Glo 48 h, stronger effect = higher value
# [17] = Rieske KO mouse fibroblast survival, CellTiter-Glo 72 h
smiles,measurement,setting,value
CCC(CO)Nc1nc(NCc2ccccc2)c2ncn(C(C)C)c2n1 (configuration not stated),period change,[1],1.22 h (active)
same,inhibition,[2],0% (inactive)
same,fluorescence ratio (interference),[3],1 (inactive)
same,fold change,[4]; [12],1.36 (inactive) and 0.915 (inactive)
same,fold change,[4]; [13],0.998 and 1.15
same,cell count,[4]; [14],1560 and 4690
same,cell count,[4]; [15],1150 and 5130
same,outcome,[5],inactive
same,z-score,[6]; [16],-0.381 (inactive)
same,z-score,[6]; [17],0.0764
same,z-score,[7],-0.51 (inactive)
COc1ccc(-c2ccc(N)[n+](CCCC(=O)O)n2)cc1,fluorescence slope change,[8],101% (active)
same,period change,[1],0.235 h (inactive)
same,survival,[9],6.75 (inactive)
same,parasite load remaining,[10],113% (inactive) and 70.4% (inactive)
same,viability,[10],102% and 78.3%
same,inhibition,[2],-3% (inactive)
same,fluorescence ratio (interference),[3],0.9 (inactive)
same,fold change,[4]; [12],0.962 (inactive) and 0.851 (inactive)
same,fold change,[4]; [13],1.4 and 1.26
same,cell count,[4]; [14],9690 and 9480
same,cell count,[4]; [15],10100 and 11100
same,outcome,[5],inactive
same,z-score,[6]; [16],0.473 (inactive)
same,z-score,[6]; [17],0.0476
same,z-score,[7],0.685 (inactive)
CC/C=C\C/C=C\C/C=C\C/C=C\C/C=C\CCCCCC(=O)O,survival,[9],78 (inactive)
same,fold change,[4]; [12],0.983 (inactive) and 0.953 (inactive)
same,fold change,[4]; [13],0.972 and 0.777
same,cell count,[4]; [14],5080 and 5820
same,cell count,[4]; [15],5170 and 6110
same,fold fluorescence,[11],5.56 (inactive)
CCCCC/C=C\C/C=C\C/C=C\CCCCC(=O)O,survival,[9],76.5 (inactive)
same,fold change,[4]; [12],0.948 (inactive) and 1.06 (inactive)
same,fold change,[4]; [13],1.2 and 0.96
same,cell count,[4]; [14],5680 and 5970
same,cell count,[4]; [15],5990 and 5660
same,fold fluorescence,[11],4.86 (inactive)
CC/C=C\C/C=C\C/C=C\C/C=C\C/C=C\CCCC(=O)O,survival,[9],106 (inactive)
same,fold change,[4]; [12],0.976 (inactive) and 0.979 (inactive)
same,fold change,[4]; [13],0.982 and 0.878
same,cell count,[4]; [14],5680 and 5960
same,cell count,[4]; [15],5820 and 6080
same,fold fluorescence,[11],4.6 (inactive)
CCCCC/C=C\C/C=C\CCCCCCCC(=O)O,survival,[9],55.7 (inactive)
same,fold change,[4]; [12],0.973 (inactive) and 1.02 (inactive)
same,fold change,[4]; [13],1.17 and 0.947
same,cell count,[4]; [14],6220 and 5980
same,cell count,[4]; [15],6400 and 5840
same,fold fluorescence,[11],4.86 (inactive)
CC(=O)N[C@@H](CSC/C=C(\C)CC/C=C(\C)CC/C=C(\C)CCC=C(C)C)C(=O)O,survival,[9],106 (inactive)
same,fold change,[4]; [12],0.941 (inactive) and 0.949 (inactive)
same,fold change,[4]; [13],1.39 and 0.928
same,cell count,[4]; [14],6090 and 5570
same,cell count,[4]; [15],6470 and 5860
same,fold fluorescence,[11],5.22 (inactive)
CCCCC/C=C\C/C=C\C/C=C\C/C=C\CCCCCC(=O)O,survival,[9],79.5 (inactive)
same,fold change,[4]; [12],1.01 (inactive) and 0.958 (inactive)
same,fold change,[4]; [13],1.23 and 0.967
same,cell count,[4]; [14],6030 and 5700
same,cell count,[4]; [15],5980 and 5950
same,fold fluorescence,[11],4.08 (inactive)

# Reference: PubChem BioAssay
